Data on five compounds can be found in PubChem BioAssay.

Active and inactive are the calls of the source.

For one experiment, the target named is Albumin (Bos taurus) (UniProt P02769). Description: compounds binding labelled BSA control protein – biochemical, small-molecule microarray, Alexa647 label, 635/667 nm fluorescence, artefact control for SMM control protein annotation, profiling panel (AID 1118).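 Also: score merges 667 nm emission intensity and signal-to-noise per printed compound spot.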 Particulars: BSA-A647 binding, fluorescence 635 nm, higher = more signal.
Experiment [1] in a line: probe aXIP binding to arrayed compounds – biochemical, NeuroSMM set, 635/667 nm fluorescence, primary screen (AID 1119).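 Also: probe is the protein aXip251-270 applied at 1 µg/mL to compound-printed slides; binding of probe to printed compounds measured as 667 nm fluorescence plus signal to noise.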 The following applies: small-molecule microarray, higher = more signal, called active from +8 up or from −8 down.
Experiment [2] can be described thus: probe aNOTCH3 binding on compound microarray – biochemical, small-molecule microarray, 635/667 nm fluorescence, primary screen (AID 1120).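 Also: probe is a biotin-tagged antibody raised against NOTCH3 rather than NOTCH3 protein; score merges spot fluorescence near 667 nm with spot signal to noise.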 The following applies: higher = more signal.
Experiment [3] can be described thus: probe aNOTCH2 binding on compound microarray – biochemical, small-molecule microarray, 635/667 nm fluorescence, primary screen (AID 1121).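 Also: score merges feature fluorescence read at 667 nm with its signal to noise.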 The following applies: higher = more signal.
The target of experiment [4] is Carbonic anhydrase 2 (Homo sapiens) (UniProt P00918). Nature of the experiment: compounds binding carbonic anhydrase 2 – biochemical, small-molecule microarray, Alexa647-labelled CAII, profiling panel (AID 1122). Particulars: CAII-A647 binding fluorescence, higher = more signal.
A short description of experiment [5]: COS7 lysate on small-molecule microarray, probe aHis, 635 nm (AID 1123).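 Also: z-score combines 667nm fluorescence intensity with signal-to-noise per printed compound spot.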 The following applies: COS7 cell lysate, fluorescence, higher = more signal.
Experiment [6] in a line: probe aLAP1 signal on lysate-treated microarray – cell lysate, small-molecule microarray, COS7 lysate, primary screen (AID 1124).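 Also: lysate comes from COS7 cells expressing LAP1 and is applied at 0.3 µg/mL; score merges spot fluorescence near 667 nm with signal-to-noise over triplicate slides.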 The following applies: probe aLAP1, fluorescence, higher = more signal.
The subject of a further experiment is Sam68 (KHDRBS1). Description: compounds binding KHDRBS1 protein – biochemical, small-molecule microarray, 635 nm fluorescence, primary screen (AID 1125).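 Also: score merges 667 nm channel intensity with signal to noise over triplicate slides.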 The following applies: higher = more signal.
For experiment [7], the system named is Chordin-like protein 2 (CHRDL2). Description: compounds binding chordin-like 2 – biochemical, small-molecule microarray, 635 nm fluorescence, primary screen (AID 1126).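 Also: printed compound slides probed with Chrdl2 protein at 4 µg/mL for 1 h at 4 C; score merges 667 nm emission intensity with signal to noise over three replicate slides.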 The following applies: fluorescence 635 nm, higher = more signal.
Experiment [8] addresses Concanavalin-A (Canavalia ensiformis) (UniProt P02866). Description: compounds binding concanavalin A lectin – biochemical, small-molecule microarray, Alexa647 label, 635 nm, artefact control for SMM control protein annotation, primary screen (AID 1127).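 Also: z combines 667 nm emission intensity with signal-to-noise across three replicate slides.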 Particulars: ConA-A647 binding fluorescence, higher = more signal.
A short description of experiment [9]: compounds binding Alexa647 anti-His antibody – biochemical, small-molecule microarray, 635 nm fluorescence, artefact control for SMM control protein annotation, primary screen (AID 1128).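 Also: score merges feature fluorescence with signal-to-noise for each printed compound spot.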 The following applies: higher = more signal.
For experiment [10], the system named is Human papillomavirus type 1a E7 protein (residues 1-88). Description: HPV1a E7 small-molecule binders, primary screen, biochemical, small-molecule microarray, residues 1-88, 635 nm (AID 1129). Particulars: small-molecule microarray binding, fluorescence 635 nm; higher = more signal.
The target of experiment [11] is Focal adhesion kinase 1 (Homo sapiens) (UniProt Q05397). Description: PTK2 protein binding on printed compound slides – biochemical, small-molecule microarray, 635/667 nm fluorescence, BSA, DTT, primary screen (AID 1130).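 Also: composite of spot emission at 667 nm and signal to noise over triplicate slides.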 Particulars: 635 nm fluorescence, higher = more signal.
The test system of experiment [12] is Fibrinogen (Alexa647-labelled). Nature of the experiment: Alexa647-fibrinogen binding to printed small molecules – biochemical, small-molecule microarray, 635/667 nm fluorescence, artefact control for SMM control-protein annotation, profiling panel (AID 1131).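 Also: z-score merges 667 nm fluorescence with per-spot signal-to-noise over triplicate slides.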 The following applies: fibrinogen-A647 binding fluorescence, higher = more signal.
Experiment [13] addresses Follistatin (Homo sapiens) (UniProt P19883). Description: FST protein binding to printed compounds – biochemical, small-molecule microarray, 635/667 nm fluorescence, primary screen (AID 1132). The following applies: 635 nm fluorescence, higher = more signal.
Experiment [14] deals with Fibroblast growth factor 2 (Homo sapiens) (UniProt P09038). Description: basic fibroblast growth factor binding to printed compounds – biochemical, small-molecule microarray, 635/667 nm fluorescence, primary screen (AID 1133). Particulars: FGF2, fluorescence 635/667, higher = more signal.
Experiment [15] is described as follows: JC-1 mitochondrial potential readout, lung cancer cells – cell-based, A549, JC-1 fluorescence, basal, 24 h, 100 nL, profiling panel (AID 1138).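 Also: A549 lung adenocarcinoma cells under basal conditions with no added stimulus; test concentration not given here.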 The following applies: higher = more signal.
A further experiment relates to Lefty1. Nature of the experiment: Lefty1 protein binding to printed compounds – biochemical, small-molecule microarray, 635/667 nm fluorescence, primary screen (AID 1139). The following applies: fluorescence 635/667, higher = more signal.
Experiment [16] has as its system wheat germ agglutinin (Triticum aestivum), Alexa647-labelled. Description: Alexa647-WGA lectin binding to printed small molecules – biochemical, small-molecule microarray, 635/667 nm fluorescence, artefact control for SMM control-protein annotation, profiling panel (AID 1140).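 Also: score merges 667 nm feature emission with signal to noise over triplicate slides.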 The following applies: WGA-A647 binding, 635 nm fluorescence, higher = more signal.
For experiment [17], the target named is Luciferin 4-monooxygenase (Photinus pyralis) (UniProt P08659). Nature of the experiment: inhibition of purified Photinus pyralis luciferase – biochemical, luminescence, purified enzyme, 2006 set, primary screen (AID 1141).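 Also: cell-free assay with purified firefly luciferase at 100 ng per well in PBS; test concentration not given here.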 Particulars: purified firefly luciferase, SteadyGlo luminescence, 30 min; higher = more signal, called active from +8 up or from −8 down.
Sequence of Luciferin 4-monooxygenase (Photinus pyralis) (P08659 whole entry, looked up): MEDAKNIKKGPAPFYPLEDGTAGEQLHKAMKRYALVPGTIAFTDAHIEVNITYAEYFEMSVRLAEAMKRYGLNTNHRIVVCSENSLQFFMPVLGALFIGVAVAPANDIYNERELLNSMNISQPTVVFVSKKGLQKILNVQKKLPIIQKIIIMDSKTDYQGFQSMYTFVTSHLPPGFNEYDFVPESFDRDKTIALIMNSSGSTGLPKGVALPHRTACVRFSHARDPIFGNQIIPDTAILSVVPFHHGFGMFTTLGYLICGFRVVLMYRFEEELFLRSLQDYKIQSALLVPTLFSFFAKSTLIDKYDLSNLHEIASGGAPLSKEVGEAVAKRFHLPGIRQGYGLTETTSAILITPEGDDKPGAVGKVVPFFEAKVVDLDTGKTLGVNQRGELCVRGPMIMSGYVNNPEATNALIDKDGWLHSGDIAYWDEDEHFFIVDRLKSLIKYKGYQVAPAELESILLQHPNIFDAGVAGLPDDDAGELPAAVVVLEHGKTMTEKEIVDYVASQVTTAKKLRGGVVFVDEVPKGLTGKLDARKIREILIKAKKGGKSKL

Sequence of Follistatin (Homo sapiens) (P19883 whole entry, looked up): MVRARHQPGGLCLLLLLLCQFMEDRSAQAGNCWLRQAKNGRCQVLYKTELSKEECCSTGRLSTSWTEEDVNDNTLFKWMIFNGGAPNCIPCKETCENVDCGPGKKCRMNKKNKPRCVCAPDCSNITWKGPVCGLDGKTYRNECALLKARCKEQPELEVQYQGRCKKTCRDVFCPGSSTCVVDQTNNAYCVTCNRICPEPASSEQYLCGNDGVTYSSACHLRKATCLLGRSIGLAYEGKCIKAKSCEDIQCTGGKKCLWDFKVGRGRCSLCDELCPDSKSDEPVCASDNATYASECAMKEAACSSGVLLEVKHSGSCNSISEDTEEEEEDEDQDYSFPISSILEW
Sequence of Concanavalin-A (Canavalia ensiformis) (P02866 whole entry, looked up): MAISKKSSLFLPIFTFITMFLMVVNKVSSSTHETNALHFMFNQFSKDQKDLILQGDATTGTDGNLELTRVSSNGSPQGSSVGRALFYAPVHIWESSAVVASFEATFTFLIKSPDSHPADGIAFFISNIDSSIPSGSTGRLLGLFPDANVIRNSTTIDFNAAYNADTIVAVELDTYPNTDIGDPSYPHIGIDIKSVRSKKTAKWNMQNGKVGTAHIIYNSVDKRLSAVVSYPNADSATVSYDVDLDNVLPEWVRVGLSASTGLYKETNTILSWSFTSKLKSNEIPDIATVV
Sequence of Albumin (Bos taurus) (P02769 whole entry, looked up): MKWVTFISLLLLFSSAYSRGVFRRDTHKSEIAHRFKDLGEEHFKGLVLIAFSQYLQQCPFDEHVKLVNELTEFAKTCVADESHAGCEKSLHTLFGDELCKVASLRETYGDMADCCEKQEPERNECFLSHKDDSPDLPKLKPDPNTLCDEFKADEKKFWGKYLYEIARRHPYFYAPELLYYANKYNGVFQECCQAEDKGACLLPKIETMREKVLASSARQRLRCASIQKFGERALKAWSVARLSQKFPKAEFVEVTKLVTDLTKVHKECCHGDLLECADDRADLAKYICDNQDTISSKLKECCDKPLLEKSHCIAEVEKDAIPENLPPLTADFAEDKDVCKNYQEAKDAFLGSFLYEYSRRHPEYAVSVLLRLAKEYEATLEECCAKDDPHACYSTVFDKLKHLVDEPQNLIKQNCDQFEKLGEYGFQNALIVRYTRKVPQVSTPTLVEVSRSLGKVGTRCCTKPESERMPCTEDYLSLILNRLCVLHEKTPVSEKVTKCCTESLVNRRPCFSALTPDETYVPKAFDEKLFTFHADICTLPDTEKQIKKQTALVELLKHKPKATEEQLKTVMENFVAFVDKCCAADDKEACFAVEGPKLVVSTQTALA
Sequence of Fibroblast growth factor 2 (Homo sapiens) (P09038 whole entry, looked up): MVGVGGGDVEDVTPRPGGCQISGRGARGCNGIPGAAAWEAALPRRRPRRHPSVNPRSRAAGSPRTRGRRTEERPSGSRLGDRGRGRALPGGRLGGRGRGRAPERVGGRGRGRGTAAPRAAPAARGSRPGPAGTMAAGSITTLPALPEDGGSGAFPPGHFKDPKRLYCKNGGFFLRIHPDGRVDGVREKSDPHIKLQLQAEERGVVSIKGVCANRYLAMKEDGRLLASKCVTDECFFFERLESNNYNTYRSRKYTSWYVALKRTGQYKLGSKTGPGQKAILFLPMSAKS
Sequence of Focal adhesion kinase 1 (Homo sapiens) (Q05397 whole entry, looked up): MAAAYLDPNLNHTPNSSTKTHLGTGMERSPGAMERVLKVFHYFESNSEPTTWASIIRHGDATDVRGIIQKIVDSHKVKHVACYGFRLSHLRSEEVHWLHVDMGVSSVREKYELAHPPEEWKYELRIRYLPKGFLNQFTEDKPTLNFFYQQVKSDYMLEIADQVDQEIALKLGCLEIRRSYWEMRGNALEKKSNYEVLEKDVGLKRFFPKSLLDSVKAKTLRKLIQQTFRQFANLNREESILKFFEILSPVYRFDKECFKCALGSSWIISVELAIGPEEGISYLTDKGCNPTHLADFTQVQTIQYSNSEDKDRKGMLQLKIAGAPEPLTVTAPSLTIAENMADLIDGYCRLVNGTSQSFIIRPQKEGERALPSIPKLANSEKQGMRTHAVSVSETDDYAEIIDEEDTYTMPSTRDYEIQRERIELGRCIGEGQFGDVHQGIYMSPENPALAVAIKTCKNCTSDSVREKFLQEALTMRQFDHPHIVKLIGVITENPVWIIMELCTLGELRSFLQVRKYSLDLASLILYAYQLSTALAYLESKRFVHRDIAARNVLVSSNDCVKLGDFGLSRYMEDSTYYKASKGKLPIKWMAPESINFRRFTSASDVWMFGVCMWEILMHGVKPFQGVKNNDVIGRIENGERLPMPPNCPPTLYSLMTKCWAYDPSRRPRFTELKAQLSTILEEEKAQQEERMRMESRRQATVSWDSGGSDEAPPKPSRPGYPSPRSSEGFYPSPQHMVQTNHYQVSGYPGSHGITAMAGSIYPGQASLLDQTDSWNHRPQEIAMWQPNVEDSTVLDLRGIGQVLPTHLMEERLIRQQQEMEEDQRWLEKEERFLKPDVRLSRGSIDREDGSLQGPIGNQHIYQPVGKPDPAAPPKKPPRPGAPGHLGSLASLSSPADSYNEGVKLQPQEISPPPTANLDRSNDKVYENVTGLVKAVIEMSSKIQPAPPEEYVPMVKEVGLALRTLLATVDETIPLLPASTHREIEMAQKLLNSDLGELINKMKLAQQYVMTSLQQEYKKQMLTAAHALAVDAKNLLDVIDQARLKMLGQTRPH

As to `C=CCN1C(=O)[C@]2(COC(c3ccc(OCCCO)cc3)=N2)Cc2ccccc21`, the composite z-score was 0.284 in the experiment with Albumin (Bos taurus); -0.0362 in experiment [2]; -0.0583 in experiment [3]; 0.627 in experiment [4]; 2.78 in [5]; 1.11 in experiment [6]. The composite z-score with Sam68 (KHDRBS1) worked out at 0.487; in experiment [7], 0.0453; in experiment [8] it was 0.953; in [9], 3.08; in experiment [10], 1.15; in [11] it was 0.0652. Moreover, the composite z-score in experiment [12] is 0.885; in [13], 1.08; in experiment [14] it was 1.08; in the experiment with Lefty1 it was -0.14; in [16], -0.0492. In [1], the composite Z-score is -0.586 (inactive). Moreover, the z-score was 0.604 in experiment [15] and -3.52 (inactive) in [17].

Take `CCN(CC)c1ccc(N2CC=CC34O[C@@H]5C=CCCOC(=O)C5[C@H]3C(=O)N(CCCO)[C@@H]4C2=O)cc1` (stereo not given in full): the composite z-score is -0.87 in the experiment with Albumin (Bos taurus); -0.0387 in [2]; -0.102 in experiment [3]; -0.177 in experiment [4]; -0.291 in experiment [5]; -0.332 in [6]. The composite z-score was -0.876 with Sam68 (KHDRBS1); -0.218 in experiment [7]; -2.31 in experiment [8]; -1.26 in experiment [9]; -1.14 in [10]; 0.585 in [11]. Further, the composite z-score was -1.33 in experiment [12]; -0.0464 in experiment [13]; -0.175 in experiment [14]; 0.108 in the experiment on Lefty1; -1.19 in experiment [16]. In experiment [1], the composite Z-score is -0.0662 (inactive). The z-score was 0.185 in experiment [15] and -0.546 (inactive) in [17].

Turning to `COCCOC(=O)N1C(=O)[C@@]2(c3cc(C#CC4=CCCCC4)ccc31)[C@H](C(=O)N1CCN(c3ncccn3)CC1)[C@H]1C(=O)O[C@H](c3ccccc3)[C@H](c3ccccc3)N1[C@@H]2c1ccc(OCCO)cc1`, the composite z-score with Albumin (Bos taurus) was 0.565; in [2] it was -0.0345; in [3] it was 0.108; in [4], 0.278; in experiment [5], 0.676; in [6] it was 0.358. The composite z-score with Sam68 (KHDRBS1) was 1.17; in experiment [7], 0.926; in experiment [8], 1.04; in experiment [9] it was 1.07; in experiment [10] it was 1.16; in experiment [11] it was 0.31. Also, the composite z-score in [12] was found to be 0.229; in [13], 1.29; in experiment [14], 1.59; with Lefty1 it was 1.03; in [16], 0.232. In addition, the composite Z-score in experiment [1] was -0.274 (inactive). Besides, the values for the z-score in experiment [15] and in experiment [17] were -1.01 and -1.03 (inactive), respectively.

With `C=CCNC(=O)[C@H]1[C@@H]2C(=O)O[C@@H](c3ccccc3)[C@@H](c3ccccc3)N2[C@@H](c2ccc(O)cc2)[C@]12C(=O)Nc1ccc(C#Cc3ccc(OC)cc3)cc12`, the composite z-score was -0.208 in the experiment with Albumin (Bos taurus); -0.0903 in experiment [2]; 0.0086 in experiment [3]; 0.38 in experiment [4]; 1.68 in experiment [5]; 0.616 in experiment [6]. In addition, the composite z-score with Sam68 (KHDRBS1) came out at 1.3; in [7], 0.704; in experiment [8], 0.552; in experiment [9], 0.194; in [10], 1.22; in experiment [11], 0.403. The composite z-score in experiment [12] came out at 0.789; in [13], 1.16; in experiment [14], 1.13; in the experiment on Lefty1, 0.597; in experiment [16], 0.278. Besides, in [1], the composite Z-score is -0.155 (inactive). In addition, the z-score in experiment [15] is -0.769; in experiment [17] it was 0.153 (inactive).

With `O=C1c2ccccc2[C@@]2(Cc3ccccc3N(Cc3ccccc3)C2=O)[C@H](c2ccc(CO)cc2)N1Cc1ccccc1C(F)(F)F`, the composite z-score with Albumin (Bos taurus) was 0.811; in experiment [2] it was -0.128; in experiment [3] it was -0.0705; in [4], 0.781; in experiment [5], 1.04; in [6], -0.381. Moreover, the composite z-score in the experiment with Sam68 (KHDRBS1) is -1.31; in experiment [7], -1.5; in experiment [8], -0.486; in experiment [9], 1.88; in experiment [10], -0.911; in [11] it was -0.676. The composite z-score in [12] was -2.02; in [13], -0.368; in [14] it was -0.721; in the experiment on Lefty1 it was -1.04; in experiment [16], -0.749. The composite Z-score in experiment [1] was -0.372 (inactive). Further, the z-score in experiment [15] is 1.78; in [17], -0.666 (inactive).
